# Screening results as filed in PubChem BioAssay.
# AMA1-RON2 inh: disrupts binding of P. falciparum AMA1 to RON2 | AlphaScreen AMA1-biotinylated RON2 peptide binding | Potency, µM (highest dose often 58.2 µM), for inactives: at the top dose activity change, negative = inhibition, actives largely listed as inhibitors | 360,000 tested, 0.2% active | AID 720542;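 note: 0% = vehicle wells and -100% = peptide control; nearly all actives have a fitted effect of over 45% in size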
#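 AMA1 (3D7) with his tag at 25 nM final met compounds first, then biotinylated RON2 peptide at 25 nM; detection used donor plus acceptor beads, 10 µg/mL apiece, read by AlphaScreen after 30 min at room temperature.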
# NS1 inh: influenza NS1 inhibition; Potency, µM (doses to about 46.1 µM), without a hit: top-dose activity, positive = more growth; 270,000 tested, 0.4% active; calls by dose curve; note: actives are rising curves; nearly all actives have a fitted effect of over 50% in size
#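 Read-out: OD600 growth recovery of NS1-expressing budding yeast. Cells grown overnight at 30C in -URA glucose medium, washed, resuspended and diluted 1:100 in 2% galactose assay medium, pH 6.0. Same strain lacking NS1 served as positive control.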
# SARS PLP yeast: blocks SARS-CoV papain-like protease in a yeast assay | S. cerevisiae expressing SARS-CoV PLpro, growth rescue | Potency, µM (doses to about 32.9 µM), without a hit: at the highest dose activity, positive = growth rescue, usual class: activators | 330,000 tested, 0.19% active; calls by dose curve; note: 0% is about no effect; nearly all actives have a fitted effect of over 55% in size
# AmpC inh detg: blocks E. coli AmpC beta-lactamase in detergent assay; P00811; 370,000 tested, 0.041% active; Potency, µM (series often up to 114 µM), for inactives: at the top dose activity change, negative = inhibition, actives largely listed as inhibitors; AmpC hydrolysis of nitrocefin, absorbance 480 nm, 0.01% Triton;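 note: 0% = no-compound wells and -100% = no-enzyme wells; nearly all actives have a fitted effect of over 25% in size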
# Target sequence (P00811 whole entry, looked up): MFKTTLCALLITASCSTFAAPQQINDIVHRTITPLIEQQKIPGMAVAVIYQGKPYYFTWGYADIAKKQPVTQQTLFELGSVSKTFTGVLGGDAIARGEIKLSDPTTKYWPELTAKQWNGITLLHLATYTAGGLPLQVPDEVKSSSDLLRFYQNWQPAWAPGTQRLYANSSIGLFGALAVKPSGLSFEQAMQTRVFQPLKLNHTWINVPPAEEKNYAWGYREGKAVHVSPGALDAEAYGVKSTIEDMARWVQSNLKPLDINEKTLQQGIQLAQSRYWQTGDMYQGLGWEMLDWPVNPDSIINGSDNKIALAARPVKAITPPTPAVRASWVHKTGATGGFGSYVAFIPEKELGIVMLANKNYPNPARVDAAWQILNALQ
#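 AmpC (5.3 nM in the dispensed reagent) in 20 mM phosphate pH 7.0 with 0.01% (detergent screen) or 0.0001% Triton X-100 was preincubated with compounds for 15 min at room temperature. Nitrocefin was then added from an 800 uM solution, and hydrolysis was followed at 480 nm.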
# AmpC inh no detg: inhibitors of E. coli AmpC beta-lactamase without detergent | AmpC nitrocefin hydrolysis, absorbance 480 nm, 0.0001% Triton | Potency, µM (series often up to 57.1 µM), without a hit: at the top dose activity change, negative = inhibition, usual class: inhibitors | 330,000 tested, 0.52% active | P00811 | AID 485341;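 note: plate controls were no compound for no effect and no enzyme for full effect; nearly all actives have a fitted effect of over 20% in size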
#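 20 mM phosphate pH 7.0 + 0.01% (detergent screen) or 0.0001% Triton X-100; 5.3 nM AmpC reagent; cpd preinc 15 min RT; nitrocefin (800 uM stock) to start; A480 q20 s × 4 min; Activity was normalised to no-enzyme and no-compound control wells.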
# * hit, by the source's call; ? = inconclusive; . = no result shown; [ ] = dose if it differs, or a comment. Compounds with a hit are over-represented: about 0.99% of the library has one in this group of screens. Unless noted, calls come from the whole dose curve; as a rule, active = well fitted curve in the direction sought with a large enough effect; inconclusive = small, poorly fitted or top-dose-only effect, or another doubt; inactive = no such curve, though single readings can be large; an effect the other way counts as inactive or inconclusive. Potency is the fitted concentration of half-maximal effect.
SMILES,AMA1-RON2 inh,NS1 inh,SARS PLP yeast,AmpC inh detg,AmpC inh no detg
O=C1CC(c2ccc(F)cc2)Cc2nc(N3CCc4ccccc43)ncc21 (stereo not given),.,7.08µM*,2.2%,-9.8%,-14.8%
O=C(Oc1ccccc1)c1cc(O)c(O)c(O)c1,39.8µM*,.,.,.,.
COc1cc(OC)c(-c2c3cc(O)c(=O)cc-3oc3cc(O)c(O)cc23)cc1OC,7.94µM*,4.0%,3.16µM*,?,-17.5%
Cc1[nH]c2ccccc2c1/C=N/Nc1ccccc1[N+](=O)[O-],31.6µM*,.,-0.9%,-9.6%,-31.5%
COc1ccc2c(CC(=O)OCC(=O)Nc3ccc(S(N)(=O)=O)cc3)coc2c1,-9.8%,-2.6%,1.3%,-7.8%,10µM*
Cc1cc(S(=O)(=O)ON2C(=O)c3ccccc3C2=O)ccc1F,6.7%,0.5%,-9.7%,44.7µM*,-24.9%
Cc1ccc(SCC(=O)n2nc(C)cc2C)cc1,8.3%,10.4%,1.8%,5.2%,-13.7%
COc1ccc(S(=O)(=O)c2c(Nc3c(C)cccc3C)sc(C(=O)c3ccc4c(c3)OCO4)c2N)cc1,.,.,.,3.0%,.
NNC(=O)c1ccc2[nH]c3c(c2c1)CCCC3,26.2%,.,4.2%,1.5%,25.1µM*
Cc1ccc2ncccc2c1,7.7%,.,-8.3%,2.5%,-16.8%
N#CCSCC(=O)Nc1ccc(Br)cc1,3.2%,2.6%,4.7%,-4.8%,-23.4%
COc1ccc(N2CCN(C(=O)Cc3ccc(C)cc3)CC2)cc1,-12.0%,-36.0%,-14.4%,-10.3%,11.8%
Cc1ccc(NC(=O)Nc2nnc(N(CC(C)C)CC(C)C)s2)cc1Cl,.,.,.,26.2%,.
CCOc1ccc(CNC(=O)CCCn2c(=O)c3cccn3c3ccccc32)cc1,.,.,.,3.5%,.
Cc1ccc(C2=NN(S(=O)(=O)c3ccccc3)C(c3ccco3)C2)cc1 (stereo not given),-7.5%,.,-0.1%,10.5%,-33.3%
CN1CCC[C@@H]1c1cccnc1.O=C(O)c1ccccc1O.O=C([OH2+])c1ccccc1O.O=C([OH2+])c1ccccc1O.O=C([OH2+])c1ccccc1O.[Cu],.,0.0%,.,.,.
CC(C)(C)OC(=O)NCCc1nnc(S(=O)(=O)Cc2ccc(Cl)cc2Cl)o1,-2.1%,-67.1%,-0.7%,?,0.316µM*
COc1cc(C2C(C#N)=C(N)Oc3c2ccc2ccccc32)ccc1OCC(=O)Nc1ccc(C)cc1 (stereo not given),-12.1%[11.6 µM],?,6.5%,-1.7%,-34.1%
N#CC1=C(N)OC2=C(CCc3ccccc32)C1c1ccccc1Cl (stereo not given),-1.0%,21.6%,6.5%,-6.3%,3.55µM*
CCN(CC)c1ccc2c(O)cc(=O)oc2c1,6.3%,.,-4.7%,?,25.1µM*
CCOc1ccc(NC(=O)CSc2ccc(-c3ccccn3)nn2)cc1,-27.9%,-2.9%,7.94µM*,-3.6%,-10.2%
CCOc1ccc(N2C(=O)CC(Sc3nc(CC(C)C)ccc3C#N)C2=O)cc1 (stereo not given),32.9%,5.1%,-1.3%,3.0%,-26.1%
O=C(NCCCn1ccnc1)Nc1cccc(Cl)c1,25.1µM*,1.0%,1.4%,0.3%,-6.2%
O=C1c2ccccc2NC(c2ccccc2O)N1O (stereo not given),76.4%,-2.6%,5.4%,?,-5.7%
CSc1ccc(CCNC(=O)c2cc3c(-c4ccccc4F)nn(C)c3s2)cc1,.,.,.,-3.1%,.
SMILES,AMA1-RON2 inh,NS1 inh,SARS PLP yeast,AmpC inh detg,AmpC inh no detg
Cc1ccccc1NC(=O)CSc1nc(N)c(C#N)c(-c2cccs2)c1C#N,-5.5%,-27.9%,0.1%,-2.1%,-25.1%
COc1ccc(/C=C2/C(=O)N(c3nc4ccccc4s3)N=C2CSc2ccc(Cl)cc2)cc1,76.8%[11.6 µM],11.5%,-5.4%,-11.8%,15.8µM*
CCOCCCNC(=O)c1cc(C)nn1-c1ccccc1,6.1%,-7.3%,5.9%,?,3.16µM*
CC1Cc2ccccc2N1Cc1ccc([N+](=O)[O-])cc1 (stereo not given),11.2µM*,4.0%,-8.4%,-5.5%,-30.7%
COc1ccc(/C=C2/C(=O)N(Cc3ccccc3)N=C2C)cc1,-8.0%,1.2%,4.5%,-4.9%,1.0%
COC(=O)CN1C(=O)CC(C)(C)S(=O)c2ccccc21 (stereo not given),-1.8%,9.2%,9.5%,?,1.26µM*
Cc1nnc(SCC(=O)c2c(N)n(C)c(=O)n(C)c2=O)n1Cc1ccccc1,8.9%,3.1%,22.4µM*,-13.4%,-0.4%
COc1cc(/C=N/NC(N)=O)ccc1OC(=O)c1ccc(C)cc1,.,2.4%,-0.3%,1.1%,16.2%
COc1ccc(-c2nnnn2CCc2ccccc2)cc1,-5.8%,-18.8%,3.2%,3.4%,0.199µM*
CCN(c1ccc(OC)cc1)S(=O)(=O)c1ccc2[nH]c(=O)ccc2c1,.,.,.,24.5%,.
COC(=O)c1ccccc1NC(=S)N(Cc1ccc2c(c1)OCO2)Cc1cc2ccc(C)cc2[nH]c1=O,15.7%,?,21.1%,-3.9%,?
Cc1ccc(C)c(S(=O)(=O)ON2C(=O)c3ccccc3C2=O)c1,32.0%,1.8%,6.8%,50.1µM*,-13.0%
N#CC(C#N)=c1ccc2c(c1)NC1(CCCCC1)N=2,22.4µM*,-89.2%,-29.5%,2.9%,-13.8%
O=C(CSc1nnc(-c2ccco2)n1-c1ccccc1)NCc1ccco1,-4.5%,20.7%,1.4%,-0.1%,-23.7%
CCCN1CCCc2cc(CN(CCCN3CCOCC3)C(=O)Nc3ccc(OCC)cc3)ccc21,26.7µM*,4.7%,8.2%,?,186.3%
O=C(COC(=O)C12CC3CC(CC(Br)(C3)C1)C2)Nc1ccc2[nH]c(=O)[nH]c2c1,0.0%,.,0.7%,-1.1%,31.6µM*
Cc1ccc2oc(C(=O)N(Cc3ccc(N(C)C)cc3)CC3CCCO3)c(C)c2c1 (stereo not given),17.8µM*,-20.1%,27.8%,-1.3%,82.4%
CCCCN(C)C(=O)CSc1nc2ccccc2nc1Cc1ccc(C)cc1,.,.,.,12.2%,.
COc1cc(/C=C(/C#N)c2ccc(F)cc2)ccc1Oc1ccc([N+](=O)[O-])cn1,-26.5%,9.8%,18.4%,-18.9%,28.2µM*
CC(C)CC(=O)NC(=S)Nc1cccc(NC(=O)c2ccccc2Cl)c1,3.4%,1.7%,14.7%,-0.9%,-39.3%
N#CC(C#N)=C1NC2(CCCCC2)Cc2ccccc21,-10.6%,-1.3%,-1.6%,5.8%,-24.3%
CC(=O)c1ccc(N2CCN(C(=O)c3cc(S(=O)(=O)N4CCCCCC4)cn3C)CC2)cc1,.,.,.,-2.0%,.
CCc1ccccc1NC(=O)CNC(=O)c1ccc(OCc2cn3ccccc3n2)cc1,-12.3%,.,-3.0%,.,0.0%
Cc1ccc(Cn2cnc3c(oc4ccccc43)c2=O)cc1,.,.,.,27.7%,.
N#C/C(=C/c1cccc(O)c1)C(=O)NCc1ccc(Cl)cc1,2.9%,-56.8%,-7.6%,-1.8%,20µM*
Cc1cc2oc(C(=O)N(Cc3ccccc3)C3CCS(=O)(=O)C3)cc(=O)c2cc1C (stereo not given),.,.,.,12.2%,.
CC(=O)N1CCN(C(=O)c2oc3ccccc3c2C)CC1,-14.6%,-1.2%,4.2%,-2.7%,-7.2%
COc1ccccc1C(=O)Nc1ccccc1C(=O)OCc1cc(=O)n2ccsc2n1,.,.,.,17.0%,.
